Reference: ChEMBL document CHEMBL4296182, “CO-ADD screening of NIH NCI Diversity Set V”
Potency and affinity values are given separately.

Tested on: Klebsiella pneumoniae
Details: Concentration 20 uM; ASSAY_TEST Inhibition of Bacterial Growth; detection method Absorption (OD600); MEDIA CAMHB; plate type 384well; NBS; CORNING #3640; time 18 hr

Compound	Inhibition [%]
CC1=CN2C(c3cccc([N+](=O)[O-])c3)=NON(c3ccc(C)cn3)C2C=C1 (stereo not drawn)	7.72
CN(C)c1ccc(/C=C(\C#N)C(=O)c2ccccc2)cc1	11.84
Cc1cc2nc(-c3ccccn3)c(-c3ccccn3)nc2cc1C	9.38
CC1(C)CC(Nc2ccc(Nc3ccccc3)cc2)CC(C)(C)N1	10.49
Cc1cccc(C)c1NC(=O)NCc1ccco1	8.14
O=C1NCN(CCO)CN1	4.75
O=C(O)C(c1ccccc1)C1(O)CCCCC1 (stereo not drawn)	5.64
CC(=O)OC1CCC2(C)C(=CCC3C2CCC2(C)C3CC3OC4(CCC(C)CN4)C(C)C32)C1 (stereo not drawn)	9.38
O=C1CCCC1C(=O)Nc1ccc2ccccc2c1 (stereo not drawn)	17.7
CCOP(=O)(OCC)/C(C#N)=C/c1ccc([N+](=O)[O-])cc1	9.62
Cc1nc(S)nc(O)c1CCC1OCCO1	-2.98
C=C(C)C(=O)Nc1ccc(NC(C)C)cc1	8.48
COC1OC(CO)C(N=C(C)C)C1O (stereo not drawn)	2.78
Cc1ccc(Nc2ccc(N)cc2S(=O)(=O)O)cc1	9.09
Cc1ccc(C)c(C(=O)CCC(=O)O)c1	19.18
CCNc1ccccc1C(=O)O	16.83
O=C1COc2cccnc2N1	27.65
O=C1c2ccccc2C2=C3C(O)=NN=C3CCN12	9.82
